In the library only some 5.7% were active in any assay of this set; here they are far more common.
hgDAF-12 ag – agonists of H. glycines DAF-12 nuclear receptor; HEK293 GAL4-hgDAF12 UAS-luciferase reporter, agonist luminescence; normalized to butyrate control; activation, % at 6.8 µM; hit rate 1.8% among 370,000;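 active = activation above a cutoff set at the mean of all screened compounds plus 3 SD, cut at about 10% in these data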;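 note: 0% = DMSO wells and 100% = sodium butyrate wells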
AHR activator – activates the human aryl hydrocarbon receptor; hit rate 2.5% among 320,000; AID 2796; activation, % at 5 µM; P35869; AHR-responsive luciferase reporter cells, luminescence; in the data active = activation above about 47%;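 note: 0% = vehicle wells and 100% = reference agonist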
hcDAF-12 act – activators of H. contortus DAF-12 nuclear receptor; HEK293 hcDAF-12 lit1-tk-luc reporter, luminescence; 0% DMSO, 100% Δ7-dafachronic acid; activation, % at 6.8 µM; hit rate 1.4% among 370,000; AID 652067;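 active = activation above the mean of all tested compounds plus 3 SD, cut at about 5.5% in these data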;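 note: 100% = response to 3 µM Δ7-dafachronic acid high control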
DAX1 inh-1 – inhibitors of DAX1 repression of SF-1 activated StAR promoter | HEK293T StAR-luciferase reporter, SF-1/DAX-1 repression relief | inhibition, % at 6.8 µM | hit rate 1.1% among 370,000 | AID 652010;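 active = inhibition above the mean over all tested compounds plus 3 SD, cut at about 3.6% in these data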;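 note: 0% = DAX-1 cells with DMSO and 100% = cells lacking DAX-1 with DMSO; higher inhibition means more luminescence from relief of DAX-1 repression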
ssDAF-12 act – S. stercoralis DAF-12 activation, primary screen | HEK293 ssDAF-12/GRIP1 lit1-tk-luc reporter, luminescence; % of 3 µM dafachronic acid response | activation, % at 6.8 µM | hit rate 1% among 370,000 | AID 652126;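 active = activation above the mean over all tested compounds plus 3 SD, cut at about 0.9% in these data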;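 note: 0% = DMSO-only wells and 100% = 3 µM delta7-dafachronic acid wells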
DAX1 inh-2 – NR0B1 (DAX1) inhibition; P51843; HEK293 Gal4-DAX1 luciferase reporter, luminescence; inhibition, % at 6.75 µM; hit rate 0.99% among 340,000;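 active = inhibition above the mean over all tested compounds plus 3 SD, cut at about 4.2% in these data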;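 note: 0% = DAX1-transfected cells with DMSO and 100% = empty-vector control cells with DMSO; inhibition shows as a rise in luminescence from relieved DAX1 repression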
Target sequence (P51843 207-470 limits assumed): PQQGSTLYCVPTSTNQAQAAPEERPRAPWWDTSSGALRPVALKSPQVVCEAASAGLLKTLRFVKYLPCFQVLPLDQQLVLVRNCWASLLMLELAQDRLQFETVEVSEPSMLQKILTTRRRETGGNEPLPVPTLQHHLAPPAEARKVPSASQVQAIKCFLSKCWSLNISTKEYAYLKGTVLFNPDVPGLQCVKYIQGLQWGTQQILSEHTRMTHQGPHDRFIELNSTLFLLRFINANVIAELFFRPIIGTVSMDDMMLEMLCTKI
An asterisk follows results filed as active.

What do the screens show for `Cc1ccccc1Nc1nnc(SCC(=O)c2c(N)n(C3CC3)c(=O)[nH]c2=O)s1`?
hgDAF-12 ag: 1; hcDAF-12 act: 0; DAX1 inh-1: 1; ssDAF-12 act: -2; DAX1 inh-2: -1

What do the screens show for `O=C(CN1C(=O)C2C3c4ccccc4C(c4ccccc43)C2C1=O)Nc1ccccc1C(=O)O` (configuration not stated)?
hgDAF-12 ag: 0; AHR activator: -4; hcDAF-12 act: 0; DAX1 inh-1: 1; ssDAF-12 act: -1; DAX1 inh-2: 0

Results for Cc1oc(S(=O)(=O)N2CCCCC2)cc1NC(=O)Nc1ccc(Cl)cc1 ?
hgDAF-12 ag: 0; AHR activator: 3; hcDAF-12 act: -2; DAX1 inh-1: -1; ssDAF-12 act: -1; DAX1 inh-2: 1

How did O=C(CSc1ccccc1)Nc1ccc2c(c1)OCO2 do in these assays?
hgDAF-12 ag: 13*; AHR activator: 4; hcDAF-12 act: 1; DAX1 inh-1: 1; ssDAF-12 act: -1; DAX1 inh-2: 1

Results for Cc1ccc(S(=O)(=O)Nc2nc3ccccc3nc2NCC2CCCO2)cc1C (configuration not stated) ?
hgDAF-12 ag: 0; AHR activator: -1; hcDAF-12 act: -2; DAX1 inh-1: 0; ssDAF-12 act: -2; DAX1 inh-2: 4.5*

Results for Cc1ccc(CNC(=O)COc2ccc(C)nc2[N+](=O)[O-])cc1 ?
hgDAF-12 ag: -1; AHR activator: 11; hcDAF-12 act: -4; DAX1 inh-1: 0; ssDAF-12 act: -1; DAX1 inh-2: 0

What do the screens show for `CCn1c(SCC(=O)c2ccc3c(c2)OCCO3)nnc1-c1ccco1`?
hgDAF-12 ag: 0; AHR activator: 13; hcDAF-12 act: -2; DAX1 inh-1: 0; ssDAF-12 act: -1; DAX1 inh-2: 0

How did CC(NC(=O)c1ccc(C#N)cc1)C1CC2CCC1C2 (configuration not stated) do in these assays?
hgDAF-12 ag: -1; AHR activator: -1; hcDAF-12 act: -1; DAX1 inh-1: 0; ssDAF-12 act: -1; DAX1 inh-2: 5.4*

How did O=C(O)c1ccccc1C(=O)NC1CCN(c2nccc(C(F)(F)F)n2)CC1 do in these assays?
hgDAF-12 ag: -2; AHR activator: 0; hcDAF-12 act: -2; DAX1 inh-1: 0; ssDAF-12 act: -1; DAX1 inh-2: 0

Results for Cc1ccc(S(=O)(=O)N2CCN(c3nccnc3C#N)CC2)cc1 ?
hgDAF-12 ag: -1; AHR activator: -1; hcDAF-12 act: -3; DAX1 inh-1: 0; ssDAF-12 act: -2; DAX1 inh-2: 0

Results for CCCNc1nc(Nc2ccc(C)c(Cl)c2)c2cnn(C)c2n1 ?
hgDAF-12 ag: -5; AHR activator: 64*; hcDAF-12 act: -2; DAX1 inh-1: -1; ssDAF-12 act: -1; DAX1 inh-2: -3

Results for O=C(CCCOc1ccccc1)Nc1nc2ccccc2[nH]1 ?
hgDAF-12 ag: 12*; AHR activator: 11; hcDAF-12 act: 4; DAX1 inh-1: 2; ssDAF-12 act: -1; DAX1 inh-2: 3

How did Clc1ccc(-c2onc3c2CCCC3)cc1 do in these assays?
hgDAF-12 ag: 1; AHR activator: -4; hcDAF-12 act: 0; DAX1 inh-1: 0; ssDAF-12 act: -1; DAX1 inh-2: 1

How did O=C(c1ccccc1)c1ccc2cc(O)ccc2c1 do in these assays?
hgDAF-12 ag: 9; AHR activator: 2; hcDAF-12 act: -1; DAX1 inh-1: -1; ssDAF-12 act: 0; DAX1 inh-2: 0

What do the screens show for `COCCNc1ncnc2c1[nH]c1ccccc12`?
hgDAF-12 ag: -3; AHR activator: 74*; hcDAF-12 act: 5; DAX1 inh-1: -1; ssDAF-12 act: -1; DAX1 inh-2: -1

Results for C(=C/c1nccc2c1[nH]c1ccccc12)/c1ccc2c(c1)OCO2 ?
hgDAF-12 ag: 13*; hcDAF-12 act: 2; DAX1 inh-1: 1; ssDAF-12 act: -1; DAX1 inh-2: -1

How did NCCOc1cnn(-c2ccccc2Cl)c(=O)c1Cl do in these assays?
hgDAF-12 ag: 1; AHR activator: 0; hcDAF-12 act: 2; DAX1 inh-1: 0; ssDAF-12 act: 1.0*; DAX1 inh-2: 3

How did CCn1c2ccccc2c2cc(NC(=O)Cc3ccc(S(=O)(=O)N4CCOCC4)s3)ccc21 do in these assays?
hgDAF-12 ag: -1; AHR activator: 51*; hcDAF-12 act: 0; DAX1 inh-1: -1; ssDAF-12 act: -1; DAX1 inh-2: -1

Screening results as filed in PubChem.
